Shown are actives, neighbours in structure and some others; about 19% of the full set was active somewhere.
TDP1 cell CPT = growth inhibition of DT40 Tdp1-/-;hTDP1 cells with camptothecin (screen for TDP1 inhibitors) | chicken DT40 Tdp1-/-;hTDP1 cells + 20 nM CPT, ATP luminescence, 48 h | Potency, µM (doses to about 46.2 µM), usual class: inhibitors | 420,000 compounds, 12% hits | AID 686979; also: nearly all actives have a fitted effect of over 55% in size
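Chicken DT40 Tdp1-/- cells stably complemented with human TDP1 were seeded at 400 cells/well in medium containing 20 nM camptothecin, exposed to pin-transferred compounds, and grown at 37 °C for at least 48 hr. Viability was read as ATP luminescence.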
DT40 TDP1 no CPT = qHTS for Inhibitors of human tyrosyl-DNA phosphodiesterase 1 (TDP1): qHTS in cells in absence of CPT | DT40 Tdp1-/- hTDP1 cells, no CPT, ATP luminescence, 48 h | Potency, µM (series often up to 46.2 µM), hits mostly inhibitors | 420,000 compounds, 15% hits | AID 686978, 2013; also: nearly all actives have a fitted effect of over 55% in size
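DT40 Tdp1-/-;hTDP1 cells, no CPT (DMSO vehicle only), 400 cells/well; compounds pin-transferred; ≥48 hr, 37 °C; CellTiter-Glo 30 min RT dark, luminescence read.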
BCR signal inh = chronic active BCR signaling inhibition; ABC-DLBCL IkBa-CBG/CBR reporter, luminescence ratio, 4 h; Potency, µM (doses to about 46.1 µM), usual class: inhibitors; 340,000 compounds, 0.05% hits; AID 493014; active = well fitted inhibition curve with a large enough effect in the signal ratio, with a control signal flat, not every such curve was filed as active; inconclusive = small, poorly fitted or top-dose-only effect, or effect the other way, or a change in a side signal; the % refers to the signal ratio
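Concentration-response series (up to 46 uM) were applied to TMD8 dual-reporter cells for 4 h at 37C with doxycycline. Green/red ratio, after filter-overlap correction, defined %Activity; red signal alone was normalised to basal cells and zero luminescence.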
SW480 rereplic = inducers of DNA re-replication in SW480 colon cancer cells. SW480 DNA re-replication, Hoechst DNA content imaging, 48 h. Potency, µM (doses to about 46.1 µM), usual class: activators. 340,000 compounds, 1.8% hits. AID 624297; also: nearly all actives have a fitted effect of over 55% in size
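Quantitative HTS format with DMSO vehicle controls; 48 hr drug incubation at 37 C, then 40 min Hoechst staining and scanning imager measurement at 405 nm excitation.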
IL1B secr inh = inhibitors of inflammasome signaling (IL-1 beta secretion); THP-1 LPS/ATP IL-1B secretion, AlphaLISA, 16 h; active compounds read low; activity change, % at 57.5 µM; 360,000 compounds, 4.7% hits; AID 743279; in the data active = activity change below about -50%; inconclusive = mostly about -30% to -49%
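Secreted IL-1B measured by AlphaLISA bead assay after 16 h compound exposure of THP-1 cells; compounds (final up to 57.5 uM) added 1 h before LPS (250 ng/mL) and ATP (1.25 mM) stimulation; lower signal means less secretion.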
MCF10A rereplic = inducers of DNA re-replication in MCF 10A breast cells; MCF 10A DNA re-replication, Hoechst nuclear intensity, 48 h; AID 624296; 350,000 compounds, 2.9% hits; Potency, µM (highest dose often 46.1 µM), usual class: activators; also: nearly all actives have a fitted effect of over 50% in size
Of the large screens only hits and unclear results are named; the others gave an inactive call. Unless noted, calls follow the shape of the dose curve; as a rule, active = well fitted curve in the direction sought with a large enough effect; inconclusive = small, poorly fitted or top-dose-only effect, or another doubt; inactive = no such curve, though single readings can be large; an effect the other way counts as inactive or inconclusive.

CCN(Cc1ccncc1)C(=O)CSc1ccc2ccccc2c1	TDP1 cell CPT inconclusive, DT40 TDP1 no CPT inconclusive
COc1ccc(C)cc1NC(=O)c1c(C)oc2ncn(CC(C)C)c(=O)c12	TDP1 cell CPT inconclusive, DT40 TDP1 no CPT 23.1µM (no result: BCR signal inh, SW480 rereplic, IL1B secr inh, MCF10A rereplic)
CCOc1ncccc1C(=O)NCc1ccccc1F	none
CCc1c(C(=O)c2ccc(Cl)cc2)oc2c(C)c3oc(=O)cc(C)c3cc12	none
CCOc1ccc(NC(=O)Nc2ccon2)cc1	TDP1 cell CPT inconclusive, DT40 TDP1 no CPT inconclusive
COc1cccc(-c2nn(-c3ccccc3)cc2CN(C)Cc2ccno2)c1	TDP1 cell CPT 21µM, DT40 TDP1 no CPT 21µM, SW480 rereplic inconclusive
C[C@@H]1CN([C@@H](C)CO)C(=O)CCCn2nncc2CO[C@H]1CN(C)Cc1ccc(Cl)c(Cl)c1	none (no result: BCR signal inh, SW480 rereplic, MCF10A rereplic)
COc1ccc(-n2ccnc2SCC(=O)Nc2nnc(C)s2)cc1	TDP1 cell CPT inconclusive (no result: BCR signal inh, SW480 rereplic, IL1B secr inh, MCF10A rereplic)
O=c1c2ccccc2nc(/C=C/c2ccc3c(c2)OCO3)n1CCCO	DT40 TDP1 no CPT inconclusive, IL1B secr inh -56, MCF10A rereplic inconclusive
OCC[C@@H]1C[C@H](O)[C@@H](O)[C@@]2(Cc3ccccc3O2)O1	none
COc1ccccc1NC(=S)NN=C(C)c1ccccn1	TDP1 cell CPT 0.013µM, DT40 TDP1 no CPT 0.15µM, SW480 rereplic inconclusive (no result: BCR signal inh)
O=[N+]([O-])c1cccc(N=NNc2cccc([N+](=O)[O-])c2)c1	TDP1 cell CPT inconclusive, DT40 TDP1 no CPT 18µM (no result: BCR signal inh, SW480 rereplic, MCF10A rereplic)
CC(=O)C1=C(C)NC(SCC(=O)c2ccccc2)=C(C#N)C1CC(C)C (stereo unspecified)	TDP1 cell CPT inconclusive, DT40 TDP1 no CPT 16µM, BCR signal inh inconclusive, MCF10A rereplic inconclusive
Cc1ccc(C)c(Cn2c(=O)cc(C)c3c(C)nn(-c4cccc(F)c4)c32)c1	none (no result: BCR signal inh, SW480 rereplic, IL1B secr inh, MCF10A rereplic)
O=C(O)CCCN1C(=O)/C(=C\c2ccccc2OCc2ccccc2)SC1=S	BCR signal inh inconclusive, MCF10A rereplic inconclusive
O=c1oc2ccccc2c(NC(c2ccccc2)c2ccccc2)c1[N+](=O)[O-]	TDP1 cell CPT inconclusive, DT40 TDP1 no CPT inconclusive, BCR signal inh inconclusive, MCF10A rereplic inconclusive
COc1cc(-c2cc(C(=O)Nc3c(Cl)cc(Cl)cc3Cl)c3ccccc3n2)cc(OC)c1OC	TDP1 cell CPT 21µM, DT40 TDP1 no CPT 18µM, MCF10A rereplic inconclusive
COC(=O)[C@@]12C[C@@H](CC(=O)N3CCCC3)C(=O)N(Cc3ccco3)C1=CCC(C)(C)C2	TDP1 cell CPT inconclusive, DT40 TDP1 no CPT 16.4µM (no result: BCR signal inh, SW480 rereplic, MCF10A rereplic)
Cc1cc(SC#N)cc(C)c1NC(=O)CCl	TDP1 cell CPT 3.3µM, DT40 TDP1 no CPT 2.6µM, BCR signal inh inconclusive, IL1B secr inh -64, MCF10A rereplic inconclusive (no result: SW480 rereplic)
O=c1c2ccccc2nc(/C=C/c2ccccc2)n1CCCO	TDP1 cell CPT inconclusive, DT40 TDP1 no CPT inconclusive, SW480 rereplic inconclusive
O=C(CN(C(=O)c1csnn1)c1ccc2c(c1)OCCO2)NCc1ccccc1	none
COc1cccc(OC)c1C(=O)OCC(=O)NCc1ccco1	none
C=CCn1c(=O)c2c(nc3n2CC(C)CN3CCc2ccccc2)n(C)c1=O (stereo unspecified)	TDP1 cell CPT inconclusive, DT40 TDP1 no CPT inconclusive, BCR signal inh inconclusive, MCF10A rereplic inconclusive
Oc1ccc(-c2nccc(-c3ccc(F)cc3)n2)cc1	DT40 TDP1 no CPT inconclusive
O=C(Nc1ccc(CN2CCOCC2)cc1)c1ccc(N2CCCC2)c([N+](=O)[O-])c1	TDP1 cell CPT inconclusive, DT40 TDP1 no CPT inconclusive, IL1B secr inh -72
O=C(Cc1nc2ccccc2[nH]1)N1CCC(n2c(C3CCC3)nc3cccnc32)CC1	none (no result: BCR signal inh, SW480 rereplic, IL1B secr inh, MCF10A rereplic)
